Literature values, collected in PubChem BioAssay AID977608.
Among all 4,300 compounds or so, about 4,300 (100%) were called active. No cut-off is given here; in the data, nearly all actives have IC50 up to about 1400 µM. So high a share suggests a set chosen from earlier hits. This is one part of the list. Starred links: 1 amine or outer side, 2 acyl side, 3 side chain; linkers in the order of their positions; H or OH if unused. Positions of bridges follow the written chain, without caps; N, C: chain ends. Non-standard residues stand in square brackets, D forms with d. Residues, ends and D or L forms follow the SMILES beside them. X1 = O=C([C@H](Cc1ccc(C(F)(F)[P+](O)(O)O)cc1)N[*:1])[*:2]; Nle(6-ylidene) = O=C([C@H](CCCC=[*:3])N[*:1])[*:2]; Abu = CC[C@H](N)C(=O)O

Assay: protein-ligand inhibition affinities from structures – PDB-derived complexes (AID 977608)

S=CNc1ccc2oc(C3=NCCN3)cc2c1
IC50 (literature IC50, protein: Chitinase A(W275G mutant), PDB entry 3as3): 160 µM (active)

C[C@@H]1NC(=O)[C@@H]2CSSC[C@H](NC(=O)CN)C(=O)N[C@@H](CSSC[C@@H](C(N)=O)NC(=O)[C@H](CCCNC(N)N)NC(=O)[C@H](Cc3c[nH]c4ccccc34)NC1=O)C(=O)N[C@@H](CO)C(=O)N[C@@H](CC(=O)O)C(=O)N1CCC[C@H]1C(=O)N[C@@H](CCCNC(N)N)C(=O)N2
IC50 (literature IC50, protein: nicotinic acetylcholine receptor homolog AChBP, PDB entry 2c9t): 0.033 µM (active)

CC(=O)NCC(=O)N[C@H](C)C(=O)N[C@@H]1CSSC[C@H](C(=O)N[C@H](C)C(=O)N[C@H](C)C(=O)O)NC(=O)[C@@H](CC(C)C)NC(=O)[C@@H](Cc2c[nH]c3ccccc23)NC(=O)[C@@H](C)NC(=O)[C@@H](Cc2c[nH]c3ccccc23)NC(=O)[C@@H](CCC(=O)O)NC(=O)[C@@H](CCCNC(N)N)NC(=O)[C@@H](Cc2cnc[nH]2)NC(=O)[C@@H](CCCNC(N)N)NC(=O)[C@@H](C)NC(=O)[C@@H](CCC(=O)O)NC1=O
IC50 (literature IC50, protein: IQN17, PDB entry 1czq): 29 µM (active)

CC(C)C[C@H]1NC(=O)[C@@H](Cc2c[nH]c3ccccc23)NC(=O)[C@@H](CCC(N)=O)NC(=O)[C@@H](Cc2c[nH]c3ccccc23)NC(=O)[C@@H](CCC(=O)O)NC(=O)[C@H]2CCCN2C(=O)[C@@H](CO)NC(=O)[C@@H](CCC(=O)O)NC(=O)[C@H](NC(=O)[C@@H](C)NC(=O)CNC(=O)[C@H](N)CCCCN)CSSC[C@H](C(=O)N[C@H](C)C(=O)N[C@H](C)C(=O)O)NC1=O
IC50 (literature IC50, protein: gp41 N-peptide, PDB entry 2r3c): 2.2 µM (active)

Cc1c(C(=O)O)cccc1-c1nc2nc(N)nc(OCC3CCCCC3)c2[nH]1
IC50 (literature IC50, protein: CYCLIN-DEPENDENT KINASE 2, CDK2, PDB entry 4cfu): 100 µM (active)

CNC(=O)NC(N)NCCC[C@H](NC(=O)CN=[N+]=[N-])C(=O)N(Cc1ccccc1)Cc1ccccc1 (stereo not given in full)
IC50 (literature IC50, protein: Chitinase B, PDB entry 3wd2): 0.58 µM (active)

CNC(=O)NC(N)NCCC[C@H](NC(=O)Cn1nncc1CO/N=C/c1ccnc2ccccc12)C(=O)N(Cc1ccccc1)Cc1ccccc1 (stereo not given in full)
IC50 (literature IC50, protein: Chitinase B, PDB entry 3wd1): 0.022 µM (active)

H-SIGKAFKILGYPD-OH
IC50 (literature IC50, protein: G Protein Beta:Gamma Heterodimer, PDB entry 1xhm): 0.47 µM (active)

C[C@H](NC(=O)[C@@H](N)CCC(=O)O)C(=O)N[C@@H](CCC(N)=O)C(=O)N[C@@H](Cc1ccc(C(F)(F)[P+](O)(O)O)cc1)C(=O)N[C@@H](CCC(N)=O)C(=O)N1CCC[C@H]1C(=O)O (H-EAQ[X1]QP-OH)
IC50 (literature IC50, protein: TYROSINE-PROTEIN PHOSPHATASE NON-RECEPTOR TYPE 1, PTP1B, PDB entry 3zmq): 0.36 µM (active)

CC(C)C[C@H](NC(=O)[C@H](CCCCN)NC(=O)[C@H](CCC(=O)O)NC(=O)[C@H](Cc1ccc(O)cc1)NC(=O)[C@H](C)NC(=O)[C@@H]1CCCN1C(=O)[C@@H]1CCCN1C(=O)[C@H](C)N)C(=O)N[C@@H](CO[P+](O)(O)O)C(=O)N[C@@H](C)C(=O)N[C@@H](CCC(=O)O)C(=O)N[C@@H](CCC(N)=O)C(=O)N[C@@H](CO)C(=O)N1CCC[C@H]1C(=O)N1CCC[C@H]1C(=O)O
IC50 (literature IC50, protein: MHC class II molecule HLA-DR1, PDB entry 3l6f): 0.102 µM (active)

H-DVFYPYPYASGS-OH
IC50 (literature IC50, protein: concanavalin A(ConA), PDB entry 1jyi): 100 µM (active)

CC(C)C[C@H](NC(=O)CNC(=O)[C@@H](NC(=O)[C@@H](NC(=O)[C@H](C)NC(=O)[C@@H]1CCCN1C(=O)[C@@H](N)CC(C)C)C(C)C)C(C)C)C(=O)N[C@@H](CO)C(=O)N1CCC[C@H]1C(=O)NCC(=O)N[C@@H](CCC(=O)O)C(=O)N[C@@H](CCC(N)=O)C(=O)N[C@@H](CCC(=O)O)C(=O)N[C@@H](Cc1ccc(O)cc1)C(=O)O
IC50 (literature IC50, protein: HLA-B*3501, PDB entry 1xh3): 3.1 µM (active)

C[C@H](N)C(=O)N[C@@H](Cc1ccc(C(F)(F)[P+](O)(O)O)cc1)C(=O)N[C@@H](C)C(=O)O
IC50 (literature IC50, protein: TYROSINE-PROTEIN PHOSPHATASE NON-RECEPTOR TYPE 1, PTP1B, PDB entry 3zmp): 2.13 µM (active)

CC[C@H](C)[C@H](NC(=O)[C@H](Cc1c[nH]cn1)NC(=O)[C@H](C)NC(=O)[C@H](CCC(N)=O)NC(=O)[C@@H](NC(=O)[C@H](CCCN=C(N)N)NC(=O)[C@@H]1CCC/C=C\CCC[C@H](NC(=O)[C@H](CC(N)=O)NC(=O)[C@H](CCCCN)NC(C)=O)C(=O)N2CCC[C@H]2C(=O)N[C@@H](CO)C(=O)N[C@@H](CC(C)C)C(=O)N1)C(C)C)C(=O)N[C@@H](CCCN=C(N)N)C(=O)N[C@@H](CCCCN)C(=O)N[C@@H](CCCCN)C(=O)N[C@@H](CCSC)C(=O)N[C@H](C(=O)O)C(C)C (Ac-KN[Nle(6-ylidene)]PSL[Nle(6-ylidene)]RVQAHIRKKMV-OH; staple (Z) 3-7)
IC50 (literature IC50, protein: Myosin A tail domain interacting protein, MTIP from Plasmodium falciparum, PDB entry 4mzj): 1.6 µM (active)

CC[C@H](NC(=O)[C@H](CCCCN)NC(=O)[C@H](CCCN=C(N)N)NC(=O)[C@@H]1CCC/C=C\CCC[C@H](NC(=O)[C@H](CCCN=C(N)N)NC(=O)[C@H](CC(C)C)NC(=O)[C@H](CC(C)C)NC(=O)[C@H](CO)NC(=O)[C@@H]2CCCN2C(=O)[C@@H](NC(=O)[C@H](CC(N)=O)NC(=O)[C@H](CCCCN)NC(C)=O)[C@@H](C)CC)C(=O)N[C@@H](CCC(N)=O)C(=O)N[C@@H](C)C(=O)N[C@@H](Cc2c[nH]cn2)C(=O)N1)C(=O)N[C@@H](CCSC)C(=O)N[C@H](C(=O)O)C(C)C (Ac-KNIPSLLR[Nle(6-ylidene)]QAH[Nle(6-ylidene)]RK[Abu]MV-OH; staple (Z) 9-13)
IC50 (literature IC50, protein: Myosin A tail domain interacting protein, MTIP from Plasmodium falciparum, PDB entry 4mzk): 4.9 µM (active)

Cc1ccc(-c2cnc(Nc3ccc(OCCCN4CCN(C)CC4)cc3)c(C(N)=O)n2)cc1C
IC50 (literature IC50, protein: DNA GYRASE SUBUNIT B, PDB entry 4b6c): 0.69 µM (active)

Nc1ncnc2c1ncn2[C@@H]1O[C@H](CO[P+](O)(O)O)[C@@H](O)[C@H]1O
IC50 (literature IC50, protein: Bis(5'-adenosyl)-triphosphatase ENPP4, PDB entry 4lqy): 129 µM (active) | IC50 (literature IC50, protein: Sus scrofa FRUCTOSE-1,6-BISPHOSPHATASE, PDB entry 1fpi): 1.3 µM (active) | IC50 (literature IC50, protein: human liver fructose-1,6-bisphosphatase (FBPase), PDB entry 1fta): 0.44 µM (active)

Nc1ncnc2c1ncn2[C@@H]1O[C@H](CO[P+](O)(O)O[P+](O)(O)OC[C@H]2NC[C@H](O)[C@@H]2O)[C@@H](O)[C@H]1O
IC50 (literature IC50, protein: mouse poly(ADP-ribose) glycohydrolase (PARG) catalytic domain, PDB entry 4na4): 0.12 µM (active)

Nc1ncnc2c1ncn2[C@@H]1O[C@H](CO[P+](O)(O)O[P+](O)(O)N[P+](O)(O)O)[C@@H](O)[C@H]1O
IC50 (literature IC50, protein: Microcin-J25 export ATP-binding/permease protein McjD, PDB entry 4pl0): 39.5 µM (active)

Nc1ncnc2c1ncn2[C@@H]1O[C@H](CSCC[C@H](N)C(=O)O)[C@@H](O)[C@H]1O
IC50 (literature IC50, protein: Catechol O-methyltransferase COMT, PDB entry 4pyn): 30 µM (active) | IC50 (literature IC50, protein: Catechol O-methyltransferase COMT, PDB entry 4pyo): 30 µM (active)

CC#C[C@H]1CN(S(=O)(=O)c2ccc(N)nc2)CCN1c1ccc([C@](O)(CCCC)C(F)(F)F)cc1
IC50 (literature IC50, protein: Glucokinase regulatory protein hGKRP, PDB entry 4ohk): 0.005 µM (active)

Nc1nc(Nc2ccc(C(=O)O)cc2)sc1C(O)c1cccnc1 (stereo not given)
IC50 (literature IC50, protein: Cyclin-dependent kinase 2, PDB entry 3rk5): 4 µM (active)

Nc1nc(Nc2ccccc2)sc1C(O)c1ccccc1 (stereo not given)
IC50 (literature IC50, protein: Cyclin-dependent kinase 2, PDB entry 3qtr): 0.93 µM (active)

NC(=O)c1ccc(Nc2nc(N)c(C(O)c3cccnc3)s2)cc1 (stereo not given)
IC50 (literature IC50, protein: Cyclin-dependent kinase 2, PDB entry 3rk7): 0.2 µM (active)

Nc1nc(Nc2ccccc2)sc1C(O)c1cccnc1 (stereo not given)
IC50 (literature IC50, protein: Cyclin-dependent kinase 2, PDB entry 3qtw): 0.65 µM (active)

Nc1nc(Nc2ccccc2)sc1C(O)c1cccc(C(F)(F)F)c1 (stereo not given)
IC50 (literature IC50, protein: Cyclin-dependent kinase 2, PDB entry 3rpr): 100 µM (active)

Cc1cc2c(C3=CCC=NC3=O)c(C(=O)O)n(Cc3cnc4ccccc4c3)c2cc1F
IC50 (literature IC50, protein: RNA-directed RNA polymerase, PDB entry 4mz4): 0.013 µM (active)
